A selection: hits, their analogues and other compounds. The true share with any hit is near 4.7%.
EBV LMP1 NFkB: inhibitors of Epstein-Barr LMP1-induced NF-kappaB reporter | LMP1-induced NF-kappaB luciferase reporter cells, luminescence | inhibition, % at 12.5 µM | 350,000 tested, 0.69% active | AID 504558; in the data active = inhibition above about 41%; inconclusive = no clear call, values can overlap the other calls;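 note: 0% = neutral control wells and 100% = reference inhibitor control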
HSP90 refold inh: HSP90 refolding inhibition in rabbit reticulocyte lysate | 290,000 tested, 0.91% active | luciferase refolding luminescence, 3 h | AID 1789 | inhibition, % at 5.6 µM;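 active = inhibition above the screen-wide mean plus 3 SD, computed separately per campaign, cut at about 16% in these data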;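 note: 0% = DMSO wells and 100% = 60 µM geldanamycin wells; inhibitors lower the luminescence because luciferase stays unfolded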
HSF1 inh: HSF1 inhibition; NIH3T3-HGL HSE-luciferase, MG132-induced, luminescence 8 h; stronger effect = lower value; activity change, negative = inhibition, % at 7.5 µM (by protocol); 300,000 tested, 0.77% active;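 active = more than half of replicate wells show activity change below -50%, luminescence cut by over half; inconclusive = some wells, but at most half, below -50%; inactive = no replicate well below -50%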;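 note: luciferase reports HSF-1 transcriptional activity via heat shock element; 0% = median of DMSO wells and -100% = zero luminescence signal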
HSF-1 act: increases HSF-1 driven luciferase reporter signal; NIH3T3-HGL HSF-1 luciferase reporter, MG132, 8 h; 100% = twice DMSO control signal; activation, % at 9 µM; 300,000 tested, 1.7% active;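 active = mean replicate activation of at least 50% with a set share of replicates each reaching 50%; inconclusive = only one of those two conditions met; inactive = mean below 50% and too few replicates reaching it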;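 note: 0% = median of the neutral control wells and 100% = twice that signal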
TWEAK-Fn14 inh: TWEAK-Fn14 signaling inhibition; TWEAK-stimulated Fn14 reporter cells, luciferase luminescence, 8 h; inhibition, % at 10 µM; AID 1159606; 360,000 tested, 2% active; in the data active = inhibition above about 50%
TROY NFkB inh: TROY signaling inhibition | Q293 LMP1-TROYcd NF-kB luciferase reporter, 4 h | inhibition, % at 10 µM | 360,000 tested, 0.98% active;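 active = compounds whose plate-normalised and pattern-corrected inhibition of the luciferase reporter signal at the single screening dose is 50% or more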
HSP90 inh confirm: HSP90 inhibition, confirmation assay. inhibition, % at 5.9 µM. rabbit reticulocyte lysate, luciferase refolding luminescence, 3 h. shares compounds with HSP90 refold inh. 2,300 tested, 64% active; in the data active = inhibition above about 18%;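 note: 0% = vehicle wells and 100% = reference inhibitor wells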
FLuc counter: counter-screen for HSP90 inhibitors: inhibitors of firefly luciferase | 2,300 tested, 48% active | purified native firefly luciferase, luminescence | shares compounds with HSP90 refold inh | inhibition, % at 5.9 µM | AID 1847;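 active = inhibition above the mean inhibition of all tested sample wells plus 3 SD, cut at about 10% in these data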;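 note: 0% = DMSO with luciferase and 100% = wells lacking luciferase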
Target sequence (P08659 whole entry, looked up): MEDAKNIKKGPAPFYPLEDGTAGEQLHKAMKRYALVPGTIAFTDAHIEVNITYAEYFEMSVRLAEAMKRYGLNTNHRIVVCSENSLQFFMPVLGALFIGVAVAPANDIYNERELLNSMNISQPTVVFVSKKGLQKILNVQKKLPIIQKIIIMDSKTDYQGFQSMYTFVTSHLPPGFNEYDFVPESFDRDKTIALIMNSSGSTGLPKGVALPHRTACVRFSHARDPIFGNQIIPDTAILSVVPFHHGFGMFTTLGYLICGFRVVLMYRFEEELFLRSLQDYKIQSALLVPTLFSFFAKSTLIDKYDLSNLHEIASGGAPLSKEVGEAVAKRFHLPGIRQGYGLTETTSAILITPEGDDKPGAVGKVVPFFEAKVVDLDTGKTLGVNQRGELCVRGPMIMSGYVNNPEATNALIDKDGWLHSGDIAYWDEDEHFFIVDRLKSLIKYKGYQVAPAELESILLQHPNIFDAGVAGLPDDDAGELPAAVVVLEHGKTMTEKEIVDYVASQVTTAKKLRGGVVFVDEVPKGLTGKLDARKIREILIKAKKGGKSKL
Starred values were filed as active, the others as inactive; ? = inconclusive; nt = no result given.

SMILES	EBV LMP1 NFkB	HSP90 refold inh	HSF1 inh	HSF-1 act	TWEAK-Fn14 inh	TROY NFkB inh	HSP90 inh confirm	FLuc counter
COc1ccc(CNC[C@@H](CCCCN(C)Cc2ccc(OC)cc2)N2C[C@H](c3ccccc3)N(CCc3ccc(Cl)c(Cl)c3)C(=O)C2=O)cc1	89*	18*	8	-4	97*	34	20*	-5
COCCCN=Cc1c(C)[nH]n(-c2ccc(Br)c(C)c2)c1=O	-2	18*	-11	-26	65*	71*	42*	38*
O=C(OCc1ccccc1)N1CCC2CC1c1ccc(N3CCN(Cc4ccc5c(c4)OCO5)CC3)cc12 (stereo not given)	nt	nt	nt	nt	12	-4	nt	nt
CCOc1ccc2nc3cc(NCc4ccc(OC)cc4)ccc3c(N)c2c1	-9	-1	2	-17	-14	9	nt	nt
CC(/C=N/NC(=O)c1ccc2nc(C)[nH]c2c1)=C\c1ccccc1	-8	-2	-7	-10	9	-18	nt	nt
C[C@H](CO)N1C[C@H](C)[C@@H](CN(C)C(=O)c2ccccc2)OCc2cnnn2CCCC1=O	-9	nt	nt	nt	-20	3	nt	nt
O=C(Cc1nc2ccccc2[nH]1)c1cccc([N+](=O)[O-])c1	7	20*	-15	10	-10	8	27*	5
O=C(Nc1ccc(Br)cn1)c1coc(=O)c(Br)c1	-3	30*	0	23	-15	-27	21*	-6
CCOC(=O)[C@]12CCC=C1N(Cc1ccccc1)C(=O)[C@H](CC(=O)N1CCOCC1)C2	nt	nt	nt	nt	13	-13	nt	nt
CCc1nc2ccc(C(=O)NCCNC(C)=O)cn2c1N(C)CCCc1ccccc1	nt	nt	nt	nt	0	1	nt	nt
N#CC1(C#N)COC23CCCCC2C1(C#N)C(=N)O3 (stereo not given)	3	18*	-70*	-76	6	0	-6	-13
c1ccc(-c2nc(-c3nccc4ccccc34)oc2-c2ccccc2)cc1	1	23*	5	31	73*	60*	28*	35*
Cc1ccc(NC(=O)N2CCc3ccccc32)cc1C	-24	18*	15	51*	18	-21	37*	17*
COc1ccc(C(O)c2nc(-c3ccncc3)cs2)cc1 (stereo not given)	nt	nt	nt	nt	8	18	nt	nt
O=C(NCC(c1cccs1)N1CCOCC1)c1cccc([N+](=O)[O-])c1 (stereo not given)	-10	67*	4	8	6	3	-7	-6
CCCC(=O)Nc1ccc(Cl)c(-c2nc3ncccc3o2)c1	3	23*	5	40	-17	-45	-7	-11
NCCc1nnc(SCC(=O)c2ccc(Cl)cc2)o1	-6	-4	1	8	-5	-11	nt	nt
O=C(NCC1CCCCC1)c1cc(-c2cc(F)ccc2OCC2CCCO2)n[nH]1 (stereo not given)	nt	nt	nt	nt	-28	-3	nt	nt
CN1C(=O)CC2(C)C1=CCc1scnc12 (stereo not given)	nt	nt	nt	nt	-8	3	nt	nt
COc1cc2ccc(CC(N)=O)cc2cc1OC	3	nt	nt	nt	-8	-32	nt	nt
CN(C)c1ncnc2c1ncn2[C@H]1CN(C2CCCC2)C[C@@H](CO)O1	nt	nt	nt	nt	-3	-5	nt	nt
Cn1c(C(=O)NCc2ccc3c(c2)OCO3)cc2sccc21	-2	0	9	5	-11	-26	nt	nt
Cc1cc2nc(-c3ccc[nH]c3=O)[nH]c2cc1C	-5	68*	-10	-3	83*	26	80*	65*
CCOC(=O)Nc1ccc2c(c1)N(C(=O)CCN(CC)CC)c1ccccc1CC2	-24	26*	-4	-9	6	7	-1	-3
Cc1ccc(C(=O)Nc2ccc3c(c2)OCO3)cc1	6	66*	8	25	53*	24	52*	38*
SMILES	EBV LMP1 NFkB	HSP90 refold inh	HSF1 inh	HSF-1 act	TWEAK-Fn14 inh	TROY NFkB inh	HSP90 inh confirm	FLuc counter
C=CCOc1cccn2c(N(C)C(=O)c3ccccc3F)c(CC)nc12	nt	nt	nt	nt	2	-10	nt	nt
O=C(N/C(=C\c1ccc([N+](=O)[O-])cc1)C(=O)N1CCCCC1)c1ccccc1	-5	1	-3	0	0	11	nt	nt
O=C(NCc1ccc(Cl)cc1)c1ccc(CSc2nc3ccncc3[nH]2)cc1	-7	2	8	-5	25	19	nt	nt
NC(c1cccc(F)c1)c1nc(-c2ccc(Cl)cc2)cs1 (stereo not given)	nt	nt	nt	nt	1	-40	nt	nt
CC(C)C(=O)Nc1ccc(-c2nc3ncccc3o2)cc1	5	18*	0	22	46	19	25*	13*
CC1(C(=O)NS(=O)(=O)Cc2ccccc2C(F)(F)F)CCN1C(=O)Cc1cccs1 (stereo not given)	nt	nt	nt	nt	3	-7	nt	nt
O=C(Nc1ccc(CN2CCOCC2)cc1)c1cc2ccccn2n1	?	45*	-36	-45	87*	69*	61*	41*
c1ccc(-n2cnc3cc(NCc4ccccn4)ccc32)cc1	13	18*	-36	-46	57*	42	18*	3
Cc1cc(OCC(=O)Nc2cccc(S(=O)(=O)N3CCCCC3)c2)ccc1Cl	-1	nt	nt	nt	36	27	nt	nt
CC(=O)c1sc(NC(=O)c2ccc(C(C)(C)C)cc2)nc1C	-34	30*	-15	-13	20	-7	9	-5
Cn1c(=O)c2c(ncn2CC(=O)NC[C@H]2O[C@@H](n3cnc4c(N)ncnc43)[C@H](O)[C@@H]2O)n(C)c1=O	-2	nt	nt	nt	2	-16	nt	nt
CS(=O)(=O)N1Cc2cc(C(=O)NCC3CC3)nc(-c3cccc(-c4cccnc4)c3)c2[C@H]1CCO	nt	nt	nt	nt	-4	15	nt	nt
CN1CCN(C(=O)C2=C[C@@H](c3ccc(Br)cc3)C[C@@H](OCc3ccc(CO)cc3)O2)CC1	4	25*	-7	-6	9	3	-3	-4
CCOc1ccc(C(=O)Nc2cc(C)ccn2)cc1	53*	50*	-3	19	77*	44	75*	58*
CCN(CC)S(=O)(=O)c1cccc(-c2nnc(SC(C)C(N)=O)n2CCc2ccccc2)c1 (stereo not given)	-5	0	-5	-13	0	-15	nt	nt
CCN(c1ccccc1)S(=O)(=O)c1cc(C(=O)Nc2ccccc2Cl)ccc1F	16	-1	-7	-13	8	-25	nt	nt
COc1cc2cc(CN(C(=O)NC3CCCCC3)C3CCCC3)c(=O)[nH]c2cc1OC	-6	22*	-44	-54	7	-3	-4	-8
COc1ccc2c(c1)sc1nc(-c3ccccc3)cn12	80*	63*	-68*	-72	103*	84*	90*	86*
O=[N+]([O-])c1ccc(S(=O)(=O)N2CCN=C2SCc2ccc(F)cc2)cc1	-12	35*	1	0	0	-10	70*	-4
CC(=O)CSc1ccc(-c2nc3cc(C)c(C)cc3[nH]2)cn1	72*	69*	-1	-2	102*	88*	91*	57*

Screening results from PubChem BioAssay.
